Screening data from PubChem.
GAA glycogen mod – alters human alpha-glucosidase cleavage of glycogen; 300,000 compounds, 0.38% hits; recombinant GAA, glycogen substrate, Amplex Red glucose oxidase fluorescence; Potency, µM (highest dose often 76.4 µM), without a hit: at the highest dose activity change, negative = inhibition, hits mostly inhibitors; P10253;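 note: 0% = full enzyme reaction and -100% = no-enzyme basal signal; the screen sought inhibitors and activators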
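Recombinant human enzyme (4 nM); glycogen substrate; 37 C, 40 min, pH 5.0. Readout: coupled glucose oxidase/Amplex Red fluorescence.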
GAA inhib – blocks human lysosomal alpha-glucosidase | 200,000 compounds, 0.005% hits | Potency, µM (highest dose often 76.9 µM), for the others: at the top dose activity change, negative = inhibition, usual class: inhibitors | purified human GAA, 4-MU-alpha-glucoside fluorescence | P10253;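 note: plate controls were uninhibited enzyme wells for no effect and no-enzyme background for full effect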
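Activity normalized between no-enzyme (basal) and enzyme-only wells. Conditions: 4 nM human enzyme, 400 uM fluorogenic substrate, citrate/phosphate pH 5.0 with Tween-20, 20 min room temperature, compounds up to 77 uM.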
GAA spleen mod – inhibits or activates alpha-glucosidase in human spleen homogenate; human spleen homogenate, 4-MU-alpha-glucoside fluorescence; Potency, µM (series often up to 79.9 µM), without a hit: at the highest dose activity change, negative = inhibition, hits mostly inhibitors; 240,000 compounds, 0.006% hits;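 note: 0% = enzyme with vehicle and -100% = no enzyme basal signal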
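Compounds were titrated against alpha-glucosidase in spleen homogenate at pH 5.0, with 1 mM 4-methylumbelliferyl substrate for 40 min at 37 C. Reactions were quenched with pH 10 NaOH/glycine and fluorescence measured.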
KinaseGlo FLuc – Kinase-Glo luciferase inhibition (counter-screen); Q27757; Kinase-Glo luciferase, ATP luminescence, 8 min; Potency, µM (titrated, usually from 38.3 µM), for the others: top-dose activity change, negative = inhibition, usual class: inhibitors; 200,000 compounds, 0.28% hits; AID 1379; note: nearly all actives have a fitted effect of over 60% in size
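Luminescence was the read-out, taken after 8-minute incubation at ambient temperature. Luciferase turned over luciferin with 10 uM ATP in imidazole pH 7.2 buffer containing KCl, MgCl2, Tween 20 and BSA.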
LMNA splice mod – LMNA splicing modulation | HeLa LMNA splicing GFP/RFP minigene ratio, 48 h | Potency, µM (doses to about 46.1 µM), for the others: top-dose ratio change, negative = inhibition, most hits filed as inhibitors | 200,000 compounds, 0.01% hits | AID 1487; active = well fitted inhibition curve with a large enough effect in the signal ratio, with a control signal flat, not every such curve was filed as active; inconclusive = small, poorly fitted or top-dose-only effect, or effect the other way, or a change in a side signal; the % refers to the signal ratio
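S3 HeLa cells stably expressing lamin A-EGFP splicing minigene plus DsRed2, 600 cells/well, 48 h compound exposure at 37C. Laser-scanning cytometry; analysed as GFP (500-530 nm)/RFP (575-640 nm) total intensity ratio; 0.5% DMSO vehicle.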
N370S GC – inhibitors or activators of N370S glucocerebrosidase for Gaucher disease | P04062 | N370S GC spleen homogenate, 4MU-glucoside fluorescence | Potency, µM (highest dose often 59.4 µM), without a hit: at the highest dose activity change, negative = inhibition, hits mostly inhibitors | 330,000 compounds, 0.092% hits | AID 2101;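 note: 0% = full enzyme activity and -100% = no enzyme basal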
Active calls of the source: *; ? = inconclusive; . = not tested or not shown; [ ] = dose if it differs, or a comment. A selection: hits, their analogues and other compounds. The true share with any hit is near 0.52%. Unless noted, calls come from the whole dose curve; as a rule, active = well fitted curve in the direction sought with a large enough effect; inconclusive = small, poorly fitted or top-dose-only effect, or another doubt; inactive = no such curve, though single readings can be large; an effect the other way counts as inactive or inconclusive. Unless noted, % is set by controls: 0 for no effect and ±100 for the full control effect; potency is the fitted concentration of half-maximal effect.

SMILES	GAA glycogen mod	GAA inhib	GAA spleen mod	KinaseGlo FLuc	LMNA splice mod	N370S GC
O=C(COc1ccc2ccccc2c1)Nc1nccs1	4%	2%	2%	-19%	.	4%
COc1cc(NC(=O)CN(c2ccc(C)cc2)S(=O)(=O)c2cccc3nonc23)cc(OC)c1	-10%[76.3 µM]	.	.	.	.	.
OCC(CO)(CBr)CBr	.	.	2%	.	.	0%
Cn1cc(S(=O)(=O)c2ccccc2)c(=O)c2cc(F)c(N3CCCC3)cc21	-5%[76.3 µM]	.	.	.	-7%[46 µM]	.
c1ncc(-c2ccoc2)c(NC2CC2)n1	.	.	0%	.	3%	-4%
c1ccc(CNc2ncnc3ccc(-c4ccc5c(c4)OCO5)cc23)cc1	.	.	14%	.	?	-18%
COc1ccccc1-c1nnc2n1N=C(c1ccc(O)c(O)c1)CS2	11µM*	-7%	-1%	7%	?	-6%
COc1cccc(N2C(=O)CC(N3CCc4ccccc43)C2=O)c1 (stereo unspecified)	40µM*	-1%	-6%	4%	6%	10%
Cc1ccc(N2C(=O)C3Sc4[nH]c(=O)sc4C(c4ccccc4)C3C2=O)cc1 (stereo unspecified)	31µM*	4%	1%	-2%	2%[0.0737 µM]	11%
CC(=O)c1ccc(NC(=O)CCn2cccn2)cc1	.	.	.	.	-8%[46 µM]	.
CC(C)c1ccc(NC(=S)Nc2cccc3ccccc23)cc1	40µM*	.	.	.	.	-13%
Clc1ccc(-c2nc3ccccn3c2Nc2ccc3c(c2)OCCO3)s1	10µM*	.	.	.	.	.
N=c1c2c(-c3ccccc3)c(-c3ccccc3)n(Cc3ccco3)c2ncn1CCCN1CCOCC1	-6%	-5%	-5%	-4%	?	-24%
CCC(C)NC(=O)C1CCN(C(=O)c2cc3sccc3n2Cc2ccc(Cl)cc2)CC1 (stereo unspecified)	17%[76.3 µM]	.	.	.	.	.
COc1cc(CNc2ccc(N3CCN(C(C)=O)CC3)cc2)ccc1OCc1ccc(F)cc1	25µM*	2%	1%	1%	-25%[46 µM]	-17%
CC(=O)Nc1ccc(N/C=C/C(=O)C(C)(C)C)cc1	-16%	-2%	-4%	-1%	10%	1%
COC(=O)c1cc2oc(C)cc2n1Cc1c(C)cc(C)cc1C	-3%[76.3 µM]	.	.	.	.	.
Cc1nc(C(=O)N2CCc3c([nH]c4ccccc34)C2c2ccccn2)cs1 (stereo unspecified)	16µM*	?	-8%	-2%	-21%[46 µM]	?
CCn1c(C)nc2cc(C#N)ccc21	8%	6%	3%	-1%	-11%[9.22 µM]	16%
Cc1ccc(C)c(NNC(N)=S)c1	9.9µM*	-6%	-4%	1%	.	2%
Cc1ccc2cc(/C=N/Nc3nc4ccccc4[nH]3)c(Cl)nc2c1	7%	-9%	-3%	6.3µM*	-10%	2%
COc1ccc(N(CC(=O)N2CCCCCC2)S(=O)(=O)c2c(C)[nH]c(=O)[nH]c2=O)cc1	-8%	-4%	-3%	-4%	-7%	-1%
O=C(O)c1ccccc1C(=O)NNc1ccc(F)cc1	28µM*	-9%	2%	0%	3%	2%
CC1Sc2ccc(S(=O)(=O)CCC(=O)Nc3ccc(C(C)C)cc3)cc2NC1=O (stereo unspecified)	.	.	.	.	.	6.3µM*
CC(=O)Nc1cccc(-n2cc3c(c2-c2ccccc2Cl)c(=O)n(C)c(=O)n3C)c1	-25%[76.3 µM]	.	.	.	.	.
C=CCn1c(SCC(=O)c2ccc(O)c(O)c2)nnc1-c1ccccc1OC	18µM*	-3%	0%	-5%	-12%	-7%
Cc1ccc2oc(C(=O)Nc3cccc(Cl)c3)cc(=O)c2c1	-3%[76.3 µM]	.	.	.	.	.
COc1ccc2[nH]c(C(=O)O)c(NS(=O)(=O)c3ccc(Cl)s3)c2c1	9.9µM*	7%	7%	-4%	-2%	9%
